MARV entry inh = inhibitors of Marburg virus binding or cell entry; Marburg virus pseudotyped entry inhibition, cell reporter; Potency, µM (top dose mostly 37.8 µM), inactives show top-dose activity change, negative = inhibition, usual class: inhibitors; 300,000 tested, 1.8% active; calls by dose curve; tested in HEK293 cells; note: potency is the fitted concentration of half-maximal effect
HCV inhibitor = inhibitors of hepatitis C virus infection | Huh7.5.1 HCVcc-Cre infection, luciferase reporter, 44 h | Potency, µM (series often up to 41.8 µM), inactives show at the highest dose activity change, negative = inhibition, actives largely listed as inhibitors | 340,000 tested, 3.4% active; active = well fitted inhibition curve with a large enough effect; inconclusive = small, poorly fitted or top-dose-only effect, or another doubt; inactive = no such curve, though single readings can be large or run the other way; note: potency is the fitted concentration of half-maximal effect
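Whole-lifecycle infectious HCVcc-Cre system; cells 1,000/well, compound then virus (~0.5 moi) added 4 h after plating, 44 h culture. Luciferase read 15 sec following 15 min substrate incubation, room temp.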
HCMV antiviral = inhibitors of human cytomegalovirus | AID 1259415 | 410,000 tested, 4.5% active | activity change, negative = inhibition, % at 57.5 µM | HFF cells, HCMV-luciferase reporter, 72 h; stronger effect = lower value; in the data active = activity change below about -60%; inconclusive = no clear call, values can overlap the other calls; inactive = above about -39%
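Luciferase read-out from HCMV-luciferase-infected HFFs (MOI 1 PFU/cell) 72 h post infection at 37C; compounds added after 16 h cell attachment; activity normalized between buffer-only basal and Salinomycin (10uM) inhibitor controls.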
LASV entry inh = inhibitors of Lassa virus binding or cell entry; Potency, µM (doses to about 37.9 µM), inactives show at the highest dose activity change, negative = inhibition, actives largely listed as inhibitors; 300,000 tested, 1.2% active; Lassa virus pseudotype entry inhibition, cell reporter; calls by dose curve; tested in HEK293 cells; note: potency is the fitted concentration of half-maximal effect; nearly all actives have a fitted effect of over 50% in size
FMDV inh = foot and mouth disease virus antiviral activity; FMDV antiviral cell-based qHTS; Potency, µM (top dose mostly 57.9 µM), without a hit: top-dose activity change, negative = inhibition, actives largely listed as inhibitors; 410,000 tested, 1.2% active; calls by dose curve; tested in HEK293T cells; note: read-out not given here; potency is the fitted concentration of half-maximal effect; nearly all actives have a fitted effect of over 45% in size
* marks the source's active call; other numbers are inactive results; ? = inconclusive; nt = no result given; + = active, no number; ! = not active in a repeat; [ ] = dose if it differs, or a comment. Shown are actives, neighbours in structure and some others; about 7.9% of the full set was active somewhere. % is set by controls: 0 for no effect and ±100 for the full control effect.

SMILES | MARV entry inh | HCV inhibitor | HCMV antiviral | LASV entry inh | FMDV inh
COC(=O)c1ccc(CSc2nnc(CS(=O)Cc3ccc(Br)cc3)n2-c2ccccc2)cc1 (configuration not stated) | ? | 14µM* | -17 | ? | 0%
Cc1cnc(-n2ncc(C(=O)NCc3ccccn3)c2C2CC2)nc1-c1cccs1 | nt | nt | nt | nt | -11%
O=[N+]([O-])c1cc(C(F)(F)F)cc([N+](=O)[O-])c1Sc1n[nH]c(C(F)(F)F)n1 | 1%[46.1 µM] | 15% | 12 | 27%[46.1 µM] | 6.3µM*
CCC(=O)N1CCCc2cc(S(=O)(=O)N3CCN(c4ncccn4)CC3)ccc21 | nt | 17% | 3 | nt | -1%
CC(C)c1ccc(OCCCCN2CCCCC2)cc1 | 11µM* | ? | -27 | 18% | -10%
CSc1nnc(CCNC(=O)/C=C/c2cccc(F)c2)n1-c1ccc(F)cc1 | nt | nt | nt | nt | -15%
CCOc1ccc(NC(=O)C(=O)c2cc(C)n(-c3cc(C)cc(C)c3)c2C)cc1 | -15%[46.1 µM] | nt | -12 | 13%[46.1 µM] | -26%
C=CCOC(=O)c1[nH]c2c(c1C)C(=O)CC(c1cc(OC)c(OC)c(OC)c1)C2 (configuration not stated) | ? | ? | nt | ? | 11µM*
CC(=O)c1c(C)[nH]c(C(=O)CSc2nnc(-c3cccs3)n2Cc2ccccc2)c1C | ? | 2.8µM* | -13 | ? | -28%
O=c1c2ccccc2[nH]c(=S)n1Cc1ccccc1 | 21%[46.1 µM] | -4% | -13 | -1%[46.1 µM] | 23%
CCOC(=O)c1cnc(-n2nc(C)cc2C)nc1NCc1ccccc1 | ? | ? | -73* | ? | 28µM*
COc1ccc2cc(CNc3ccc(C)cc3)c(=O)n(CC(=O)Nc3cccc(C(F)(F)F)c3)c2c1 | nt | nt | 1 | -2%[46.1 µM] | 6%
O=C(O)c1ccc(N/N=C/c2ccc(F)c(F)c2)cc1 | 7.1µM* | 30% | 23 | 6.3µM* | 14µM*
COc1ccncc1-c1ccccc1C1=CC(=O)CC(C)(C)C1=O | nt | nt | -25 | nt | -14%
Oc1ccccc1C=NNc1nc2ccccc2s1 | ? | ? | 87 | ? | 13%
COc1ccc(-c2ccc(=O)n(CC(=O)Nc3ccc(OC)c(OC)c3)n2)cc1 | nt | nt | + | -30%[46.1 µM] | -12%
Cc1cc(C)n(-c2ccc(OCC(=O)O)nn2)n1 | 11% | 4% | -29 | -25% | -15%
CN(c1ccccc1)S(=O)(=O)c1cccc(C(=O)N2CCCCCC2)c1 | -25%[46.1 µM] | ? | -34 | ? | -7%
CC(=O)Nc1ccc(NC(=O)c2cccc(S(=O)(=O)N(C)C3CCCCC3)c2)cc1 | nt | ? | 0 | nt | -25%
COC(=O)[C@](O)(c1c[nH]c2ccccc12)C(F)(F)F | 3% | nt | nt | nt | nt
COc1ccc(-c2cn(CCc3c[nH]c4ccccc34)nn2)cc1 | nt | ? | ? | nt | 3%
O=C(NCc1ccccn1)c1nc(Cn2cc([N+](=O)[O-])cn2)no1 | 2%[46.1 µM] | 13% | -7 | -9%[46.1 µM] | 8%
CCOc1cc(C2c3c(-c4ccccc4O)n[nH]c3C(=O)N2CCc2ccccc2)ccc1O (configuration not stated) | 5%[46.1 µM] | nt | -24 | ? | -23%
Clc1ccc(C(c2ccccc2)N2CCNCC2)cc1 (configuration not stated) | ? | 11µM* | 45 | -13% | -4%
CCc1nn2c(=O)c(S(=O)(=O)Nc3ccc(C(C)C)cc3)c(C)nc2s1 | 6%[46.1 µM] | -10% | -64*! | 10%[46.1 µM] | -26%
SMILES | MARV entry inh | HCV inhibitor | HCMV antiviral | LASV entry inh | FMDV inh
CNc1ccccc1C(C)(C)c1cc(-c2cccc(OC)c2)no1 | ? | ? | -83* | -27%[46.1 µM] | ?
CC1CCCCC1NC(=S)Nc1cccc(S(=O)(=O)N(C)C)c1 (configuration not stated) | 22%[46.1 µM] | 3% | -68* | -3% | 9%
Cc1cc(-c2ccnc(-n3ncc(C(=O)N(C)Cc4nccs4)c3C)n2)c(C)s1 | nt | nt | nt | nt | 40%
CC(=O)c1cccc(NC(=S)NCCC2=CCCCC2)c1 | ? | 11µM* | ? | ? | 0%
O=c1cc(N=Nc2ccc(Cl)cc2)[nH]c(=O)[nH]1 | 5%[46.1 µM] | ? | -100* | ? | 25µM*
CC(C)(C)C1=CC(=Nc2ccccc2N)C=C(C(C)(C)C)C1=O | ? | -22% | -7 | -23% | ?
CN1CCCC(CNC(=O)c2cnn(-c3ncc4c(n3)-c3ccccc3CC4)c2C2CC2)C1 (configuration not stated) | nt | nt | nt | nt | -10%
N#Cc1ccc(-c2nc3cc(Cl)ccc3c(=O)n2O)cc1 | nt | ? | 9 | nt | ?
COc1ccc(C(=O)n2cnc(N)n2)cc1 | -10% | 14% | 15 | -9% | -10%
CCOC(=O)C1CCCN(C(c2ccccn2)c2c(C)[nH]c3ccccc23)C1 (configuration not stated) | 2%[46.1 µM] | 22% | -87* | -3% | 5%
Cc1cc(C(=O)N/N=C/c2cccc([N+](=O)[O-])c2)c2ccccc2n1 | -1% | -15% | -34 | -8% | -29%
COc1ccc2[nH]c3c4c(ccc3c2c1)C(=O)C=CC4=O | nt | ? | 81 | nt | 14µM*
CCCNC(=O)C(Cc1cccc(OC)c1)NC(=O)c1ccc(C(C)(C)C)cc1 (configuration not stated) | nt | 14% | 5 | nt | 9%
O=C1CN(S(=O)(=O)c2ccc(Cl)cc2)c2ccccc2N1 | 9%[46.1 µM] | 5% | 33 | ? | -12%
O=C1NC(=S)N/C1=C/c1cccn1-c1ccc([N+](=O)[O-])cc1 | 0%[46.1 µM] | -25% | -8 | 2%[46.1 µM] | -9%
CCOC(=O)N1CCC(NC(=O)c2ccc(CO)c(C(=O)NC3CCN(C(=O)OCC)CC3)c2)CC1 | nt | 9% | 18 | nt | -4%
CC1CCC(NC(=O)Cn2c3c(c(-c4ccccc4Cl)cc2=O)CCC3)CC1 (configuration not stated) | nt | 11µM* | -23 | nt | ?
CS(=O)(=O)NCCNc1ncc(C(F)(F)F)cc1Cl | -8%[46.1 µM] | -13% | ? | 0% | 0%
COc1ccc(-c2nnc(SCC(=O)NCc3ccccc3)nc2-c2ccc(OC)c(OC)c2)cc1OC | nt | nt | -78* | ? | -3%
Nc1c(N(Cc2ccccc2)C(=O)COc2ccc([N+](=O)[O-])cc2)c(=O)[nH]c(=O)n1Cc1ccccc1 | nt | ? | -97* | nt | -17%
Nc1nonc1-n1nnc(C(=O)N/N=C/c2ccc(OCc3ccc(F)cc3)cc2)c1COc1ccccc1 | nt | ? | -73* | nt | -13%
CC1(C)CC(N=Cc2c(O)n(Cc3ccc4c(c3)OCO4)c(=O)c3ccccc23)CC(C)(C)N1 | ? | 11µM* | -33 | ? | -19%
CC(=O)Nc1ccccc1OCc1cc(=O)n2c3c(sc2n1)CCCC3 | 10%[46.1 µM] | nt | -10 | 17%[46.1 µM] | ?
c1ccc2sc(SCc3ccc(-c4nnco4)cc3)nc2c1 | ? | ? | 81 | 11µM* | 1%
CN(Cc1cccc(Cl)c1Cl)C(=O)c1cccc(S(=O)(=O)N2CCN(Cc3ccccc3)CC2)c1 | ? | nt | -35 | ? | ?
CCN1C(=O)[C@@H]2[C@H]3[C@H](O)[C@H](O)CC(=NO[C@@H](C)c4cn([C@H](CO)Cc5ccccc5)nn4)[C@@H]3CC[C@H]2C1=O | -3%[14.2 µM] | nt | nt | ? | nt

From PubChem BioAssay
